The values below come from the supplement of paper PMC10037445.

Over roughly 2,900 compounds, “NF-kB SEAP reporter activity, fold change vs agonist alone” has its median near 0.99; the highest 2% begin near 2.6. Only a selection was taken, and the highest values are over-represented in it overall.

Test [1] relates to RAW-Dual. The experiment in a line: NF-kB SEAP reporter activity, fold change vs agonist alone; higher = enhanced NF-kB activity. The following applies: library stock concentration (final ~1000-fold dilution): 10 mM, cytotoxicity flag (confluency mask): not cytotoxic. The method in brief: (§1)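 Library stock was pin-tooled at 50 nL into 384-well plates of RAW-Dual macrophages (50,000 cells/well, DMEM), followed 1 h later by a PRR agonist, and the cells were kept at 37 °C, 5% CO2. Supernatant collected after 20 hours was read for IRF by QuantiLuc luminescence and for NF-κB by QuantiBlue absorbance at 620 nm. Reporter activity is fold change over agonist-alone wells, and a well counted as cytotoxic when its IncuCyte confluency was below 70% of agonist controls in both mask sets.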

Test [2] concerns RAW-Dual. As to the kind of experiment: NF-kB SEAP reporter activity, fold change vs agonist alone; cytotoxicity flag (confluency mask): not cytotoxic; higher = enhanced NF-kB activity. The method in brief:
as §1

Where [3] appears, read: agonist: ODN 1826 (TLR9) 0.5 ug/mL.
Setting [4] is: agonist: Pam2CSK4 (TLR2/6) 0.1 ug/mL.
Setting [5] is: agonist: Pam3CSK4 (TLR2/1) 0.1 ug/mL.

As for `COc1ccccc1C(=O)Nc1cc2c(cc1N1CCNCC1C)n(C)c(=O)n2C` (stereo unspecified), the “NF-kB SEAP reporter activity” value in the test on RAW-Dual [1] (agonist: Imiquimod (TLR7) […]) turned out to be 1.01; with RAW-Dual [1] (agonist: MPLA (TLR4) […]), 1.37.

For `COc1ccccc1C(=O)Nc1cc2c(cc1N1CCNCC1C)n(C)c(=O)n2C` (stereo unspecified) (library stock concentration (final ~1000-fold dilution): 10 mM), the “NF-kB SEAP reporter activity” value is 1.48 with RAW-Dual [2] (agonist: LPS (TLR4) 0.1 ug/mL), 0.383 with RAW-Dual [2] (setting [3]), 0.997 in the test on RAW-Dual [2] (setting [4]) and 0.973 in the test with RAW-Dual [2] (setting [5]).

Turning to `CCOC(=O)C(CCc1ccccc1)NC1CSC(c2cccs2)CN(CC(=O)O)C1=O.Cl` (stereo unspecified), the “NF-kB SEAP reporter activity” value in the test with RAW-Dual [1] (agonist: Imiquimod (TLR7) […]) and in the test on RAW-Dual [1] (agonist: MPLA (TLR4) […]) was 1.01 in each case.

Consider `CCOC(=O)C(CCc1ccccc1)NC1CSC(c2cccs2)CN(CC(=O)O)C1=O.Cl` (stereo unspecified) (library stock concentration (final ~1000-fold dilution): 10 mM), for which the “NF-kB SEAP reporter activity” value in the test on RAW-Dual [2] (agonist: LPS (TLR4) 0.1 ug/mL) worked out at 0.869; with RAW-Dual [2] (setting [3]), 1.04; with RAW-Dual [2] (setting [4]) it was 0.946; in the test with RAW-Dual [2] (setting [5]), 1.15.

As to `COc1ccc(-c2nc3cc(C4=NNC(=O)CC4C)ccc3[nH]2)cc1` (stereo unspecified), the entries for the “NF-kB SEAP reporter activity” value with RAW-Dual [1] (agonist: Imiquimod (TLR7) […]) and in the test with RAW-Dual [1] (agonist: MPLA (TLR4) […]) were 1.67 and 1.34, respectively.

`NC(=O)c1ccc(-c2nc(-c3ccc4c(c3)OCCO4)c(-c3ccccn3)[nH]2)cc1`: the results for the “NF-kB SEAP reporter activity” value in the test with RAW-Dual [1] (agonist: Imiquimod (TLR7) […]) and in the test with RAW-Dual [1] (agonist: MPLA (TLR4) […]) were 0.743 and 1.45, respectively.

Turning to `NC(=O)c1ccc(-c2nc(-c3ccc4c(c3)OCCO4)c(-c3ccccn3)[nH]2)cc1` (library stock concentration (final ~1000-fold dilution): 10 mM), the “NF-kB SEAP reporter activity” value was determined as 1.81 in the test on RAW-Dual [2] (agonist: LPS (TLR4) 0.1 ug/mL), 1.29 in the test with RAW-Dual [2] (setting [3]), 1.25 in the test on RAW-Dual [2] (setting [4]) and 0.913 with RAW-Dual [2] (setting [5]).

Consider `COc1ccc(-c2nc3cc(C4=NNC(=O)CC4C)ccc3[nH]2)cc1` (stereo unspecified) (library stock concentration (final ~1000-fold dilution): 10 mM), for which the “NF-kB SEAP reporter activity” value amounted to 1.3 with RAW-Dual [2] (agonist: LPS (TLR4) 0.1 ug/mL), 2.47 in the test on RAW-Dual [2] (setting [3]), 1.8 with RAW-Dual [2] (setting [4]) and 1.7 in the test with RAW-Dual [2] (setting [5]).

Turning to `NC(=O)c1ccc2[nH]c(-c3ccc(Oc4ccc(Cl)cc4)cc3)nc2c1`, the “NF-kB SEAP reporter activity” value was determined as 1.47 in the test on RAW-Dual [1] (agonist: Imiquimod (TLR7) […]) and 2.09 with RAW-Dual [1] (agonist: MPLA (TLR4) […]).

For `NC(=O)c1ccc2[nH]c(-c3ccc(Oc4ccc(Cl)cc4)cc3)nc2c1` (library stock concentration (final ~1000-fold dilution): 10 mM), the “NF-kB SEAP reporter activity” value with RAW-Dual [2] (agonist: LPS (TLR4) 0.1 ug/mL) stood at 1.71; with RAW-Dual [2] (setting [3]), 1.59; with RAW-Dual [2] (setting [4]) it was 2.1; in the test on RAW-Dual [2] (setting [5]), 3.55.

On to `Cl.Cl.Fc1cc(-c2cccc3ncc(-c4cnn(C5CCNCC5)c4)nc23)cc(F)c1CN1CCOCC1`, for which the “NF-kB SEAP reporter activity” value with RAW-Dual [1] (agonist: Imiquimod (TLR7) […]) was 0.92; with RAW-Dual [1] (agonist: MPLA (TLR4) […]), 0.944.

For the compound `Cl.Cl.Fc1cc(-c2cccc3ncc(-c4cnn(C5CCNCC5)c4)nc23)cc(F)c1CN1CCOCC1` (library stock concentration (final ~1000-fold dilution): 10 mM), the “NF-kB SEAP reporter activity” value in the test with RAW-Dual [2] (agonist: LPS (TLR4) 0.1 ug/mL) was determined as 0.349; in the test on RAW-Dual [2] (setting [3]) it was 0.924; with RAW-Dual [2] (setting [4]) it was 0.147; with RAW-Dual [2] (setting [5]) it was 0.912.
